# Laboratory results published in ChEMBL document CHEMBL3988442, “University of Dundee, Small-Polar-MMV Screening Library” (2021).
# In all, about 69,000 compounds went through this assay and about 1,000 (1.4%) showed an effect of 50% or more. For the sample, strong results were picked, then their nearest neighbours and some compounds at random.
# Tested on: Leishmania donovani
# Assay: Leishmania intramacrophage assay
# Type: functional, organism-based
# Design: scale not given: in the data most compounds retested in dose-response had high values
smiles,measurement,setting,value
CC(=O)N1CCN(C(=O)NC(C)C)CC2(CC(=O)N(C)C2)C1 (stereo not given),Percent Effect,"30.3 µM, […]",6.648%
CC(C)CC(=O)N1CCN(C(=O)NC(C)C)CC2(CC(=O)N(C)C2)C1 (stereo not given),Percent Effect,"30.3 µM, […]",-8.176%
COCC(=O)N1CCN(C(=O)NC(C)C)CC2(CC(=O)N(C)C2)C1 (stereo not given),Percent Effect,"30.3 µM, […]",56.1%
CCc1cnc(CN(C)C2CCN(CCCNS(C)(=O)=O)C2)o1 (stereo not given),Percent Effect,"30.3 µM, […]",8.531%
c1csc(CCC2CCCCN2Cc2noc(C3CC3)n2)c1 (stereo not given),Percent Effect,"30.3 µM, […]",-14.11%
CCC1CCCCCN1C(=O)c1ccc(N2CCC(O)CC2)cc1 (stereo not given),Percent Effect,"30.3 µM, […]",32.16%
CCCOc1c(Cl)cc(C(=O)N2CCOC23CCN(C)CC3)cc1Cl,Percent Effect,"30.3 µM, […]",88.42%
CCN1CCC2(CC1)OCCN2C(=O)c1cc(Cl)c(OC)c(Cl)c1.Cl,Percent Effect,"30.3 µM, […]",18.32%
CCN1CCC2(CC1)OCCN2C(=O)c1ccc(OC)c(Cl)c1.Cl,Percent Effect,"30.3 µM, […]",22.75%
CCN1C(=O)[C@H]2CN(Cc3cccnc3)C[C@H]2C12CCN(C(C)=O)CC2,Percent Effect,"30.3 µM, […]",4.627%
CC(C)(C)NC(=O)C1CSCN1S(=O)(=O)c1ccccc1F (stereo not given),Percent Effect,"30.3 µM, […]",-3.758%
Cc1nc(C(=O)N(C)CC2CCCO2)nn1-c1ccccc1C(C)C (stereo not given),Percent Effect,"30.3 µM, […]",0.9975%
CN1CC[C@@H]2[C@@H](CO[C@H]2CNC(=O)c2nccn2C)C1.O=C(O)C(F)(F)F,Percent Effect,"30.3 µM, […]",58.2%
Cc1ccc2c(n1)N(CCN(C)C)CCN(C(=O)c1cscn1)C2.O=C(O)C(F)(F)F.O=C(O)C(F)(F)F,Percent Effect,"30.3 µM, […]",4.389%
Cc1ccc(CN2CCCC23CCN(S(=O)(=O)c2ccccc2)C3)o1 (stereo not given),Percent Effect,"30 µM, 30.03 µM",49.3%
CC(NCc1ccc(OCC(N)=O)cc1)c1ccc2c(c1)CCCC2 (stereo not given),Percent Effect,"30.3 µM, […]",72.53%
CN(C)c1ncc(-c2cc(C(=O)N3CCCC3)n(CC3CC3)c2)cn1,Percent Effect,"30.3 µM, […]",-11.64%
COc1ccccc1Cc1cncc(N2CC(C(=O)O)C2)n1.Cl,Percent Effect,"30.3 µM, […]",35.18%
CC(C)SCC(=O)NCc1cc2n(n1)CCCN(C1CCCCC1)C2,Percent Effect,"30.3 µM, […]",64.6%
COCc1ncc(CN2CC[C@@](C)(O)[C@@H](Cc3ccccc3)C2)cn1,Percent Effect,"30.3 µM, […]",11.16%
Cn1cc(CN2CCC[C@]3(C[C@H](Oc4ncccc4F)CO3)C2)cn1.O=C(O)C(F)(F)F.O=C(O)C(F)(F)F,Percent Effect,"30.3 µM, […]",42.35%
COc1ccc(C[C@H]2CN(C(=O)c3cc(C)no3)CC[C@H]2OC)cc1,Percent Effect,"30.3 µM, […]",7.467%
CCc1cnc2c(c1Nc1cccc(OC)c1)c(=O)n(C)c(=O)n2C,Percent Effect,"30.3 µM, […]",19.41%
CN(Cc1cccc(OC(F)(F)F)c1)Cc1cnn(C)c1,Percent Effect,"30.3 µM, […]",10.05%
CNC(=O)N1CC[C@@H]2CN(Cc3cccc(OC)c3)S(=O)(=O)[C@@H]2CC1,Percent Effect,"30.3 µM, […]",61.69%
Cc1cccc(CN2CCc3ncnc(N4CCN(C)CC4)c3CC2)n1.O=C(O)C(F)(F)F.O=C(O)C(F)(F)F,Percent Effect,"30.3 µM, […]",55.42%
Cn1ccnc1CN1CCC(F)(F)C2(CCN(c3cccnc3)C2)C1.O=C(O)C(F)(F)F.O=C(O)C(F)(F)F (stereo not given),Percent Effect,"30.3 µM, […]",69.63%
O=C(c1cccnc1)N1CCC2(CNS(=O)(=O)c3cnccc3O2)C1 (stereo not given),Percent Effect,"30.3 µM, […]",9.418%
O=C1CCC(=O)N1CCN1CCC(=Cc2ccccc2)CC1,Percent Effect,"30.3 µM, […]",5.63%
OC(CNCCn1cccn1)c1cccc(Br)c1 (stereo not given),Percent Effect,30 µM,1.273%
CN(C)c1cc(CNC(=O)c2ccc(F)cc2F)ccn1,Percent Effect,"30 µM, 30.03 µM",42.64%
CCc1cc(N2CCC(NCCc3ccccc3F)CC2)nc(C)n1,Percent Effect,"30.3 µM, […]",63.92%
Cc1noc(C)c1CN(C)C(=O)c1nc(N2CCCC2)ncc1Cl,Percent Effect,"30.3 µM, […]",-8.961%
Cc1cc(N2CCCC(O)(CN(C)C)CC2)nc(-c2ccccc2)n1 (stereo not given),Percent Effect,"30.3 µM, […]",63.47%
Cc1ccc(C2CCCN2S(=O)(=O)N(C)Cc2cnn(C)c2)o1 (stereo not given),Percent Effect,"30.3 µM, […]",-0.6676%
CCn1cc(-c2cc(-c3ccn(C)c3)nc(N)c2C#N)cc1C#N,Percent Effect,"30.3 µM, […]",62.07%
CC(C)CCNC(=O)c1c(-n2cnnn2)sc2c1CCCC2,Percent Effect,"30.3 µM, […]",-26.12%
Cc1c(-c2c(-c3ccccc3)ncn2[C@@H](C(=O)O)[C@H](C)O)cnn1C,Percent Effect,"30.3 µM, […]",50.58%
COc1cccc(Nc2nc(C3CCCNC3)c3sc(C)c(C)n23)c1.Cl (stereo not given),Percent Effect,"30.3 µM, […]",20.11%
Cc1nnc(CCNC2CCN(c3ncnc4c(C)csc34)CC2)s1,Percent Effect,"30 µM, 30.03 µM",49.19%
COc1ccc(C2CCCN2C(=O)c2ccc(=O)n(C)c2)cc1OC (stereo not given),Percent Effect,"30.3 µM, […]",-9.758%
CCC(CNC(=O)NCc1cc[nH]n1)N1CCCC1 (stereo not given),Percent Effect,"30.3 µM, […]",10.3%
CCCOc1ccc(Cl)cc1CNc1ncnc2oc(C)nc12,Percent Effect,"30.3 µM, […]",22.92%
CCOc1ccc(C(=O)CCC(=O)N(C)Cc2noc(C)n2)cc1C,Percent Effect,"30.3 µM, […]",4.933%
C1Cc2nc(CCNc3nc(C4CC4)nc4c3CCNCC4)sc2C1,Percent Effect,"30.3 µM, […]",95.48%
CN(C(=O)c1ccc(OCC(F)F)nc1)c1ccc2c(c1)CCO2,Percent Effect,"30.3 µM, […]",3.527%
CC(C)C(=O)N1CC[C@H]2N(C)CC[C@@]2(C(=O)Nc2cccnc2)CC1.O=C(O)C(F)(F)F.O=C(O)C(F)(F)F,Percent Effect,"30.3 µM, […]",36.27%
COc1cccc(N2CCC(N3CCOC(C(F)(F)F)C3)CC2)c1 (stereo not given),Percent Effect,"30.3 µM, […]",13.73%
CSc1cccc(NC(=O)CCC(=O)Nc2nccs2)c1,Percent Effect,"30.3 µM, […]",36.02%
CN(CCC#N)C(=O)CN1CCCN(Cc2noc(C3CC3)n2)CC1,Percent Effect,"30.3 µM, […]",25.2%
Cc1noc(C)c1CN1C(=O)[C@H]2CC[C@@H]1CN(Cc1ccc(Cl)cc1)C2,Percent Effect,"30.3 µM, […]",25.74%
O=C(NCCc1ccc(F)cc1)C1CN(C(=O)Cn2cncn2)C1,Percent Effect,"30.3 µM, […]",19.84%
COCCNc1nc(C2CCCC2)nc2c1CCNCC2,Percent Effect,"30 µM, 30.03 µM",63.78%
O=C1CC(c2cccnc2)c2c(c(C(=O)O)cn2-c2ccccc2)N1 (stereo not given),Percent Effect,"30 µM, 30.03 µM",-20.51%
Cc1cnccc1CNCc1ccc(OC23CCCN(CC2)C3)cc1 (stereo not given),Percent Effect,"30.3 µM, […]",13.67%
O=C([C@@H]1CCCO1)N1CCOCC2(CCN(Cc3cccnc3)C2)C1 (stereo not given in full),Percent Effect,"30.3 µM, […]",28.44%
CCc1nnc2n1CCN(C(=O)c1ccc(-c3ccco3)[nH]c1=O)C2,Percent Effect,30 µM,4.718%
O=C(CCc1ccsc1)NC1CCN(c2cccc(F)c2)CC1,Percent Effect,"30.3 µM, […]",-29.46%
CCc1c(-c2ccccc2)nc2c(c(C)c(C)n2CCN(C)C)c1N,Percent Effect,"30.3 µM, […]",100.7%
Cc1ncoc1C(=O)N1CCOC(CCCC(C)C)C1 (stereo not given),Percent Effect,"30.3 µM, […]",-28.53%
NC(=O)C1CCN(S(=O)(=O)c2cnn(-c3ccccc3)c2)CC1,Percent Effect,"30.3 µM, […]",68.11%
Cc1cc(N2CCC(NCCOc3ccccc3)CC2)nc(C)n1,Percent Effect,"30.3 µM, […]",53.39%
Cc1cc(NCc2ccc(S(N)(=O)=O)cc2)nc(C)n1,Percent Effect,"30.3 µM, […]",22.51%
COc1ccc(CN2CC[C@H](O)[C@@H]2Cc2cnn(C)c2)cc1.O=C(O)C(F)(F)F,Percent Effect,"30.3 µM, […]",36.9%
CCCOc1cc(C)ccc1NC(=O)NCCNC(=O)C(C)C,Percent Effect,"30.3 µM, […]",-16.43%
O=C(CSc1ccncc1)NC1CC(=O)N(CCc2ccccc2)C1 (stereo not given),Percent Effect,"30.3 µM, […]",1.719%
CN(Cc1ccsc1)C(=O)c1nc(N2CCCCC2)ncc1Cl,Percent Effect,"30.3 µM, […]",60.89%
CCc1nc(C2CCCN2Cc2nc(CCOC)no2)no1 (stereo not given),Percent Effect,"30 µM, 30.03 µM",14.38%
CCCc1noc(C2CC(=O)N(C(C)(C)C)C2)n1 (stereo not given),Percent Effect,"30.3 µM, […]",13.52%
COc1ccc(CN2C[C@@H](CN(C)CCO)[C@@H](CO)C2)cc1Cl,Percent Effect,"30.3 µM, […]",33.72%
CO[C@H]1CN(C(=O)c2cccnc2)[C@@H]2CCCO[C@H]12.O=C(O)C(F)(F)F,Percent Effect,"30.3 µM, […]",4.595%
O=S(=O)(c1ccccc1)N1CCC2(CCCN2Cc2ccc(Cl)cc2)C1 (stereo not given),Percent Effect,"30.3 µM, […]",36.08%
CSCCC(O)C(=O)N1CCC(OCc2cccnc2)CC1 (stereo not given),Percent Effect,"30.3 µM, […]",-15.88%
CSCC(C)(O)CNS(=O)(=O)c1cccc(Cl)c1 (stereo not given),Percent Effect,"30.3 µM, […]",18.54%
CC(=O)N1CCC2(CC1)CC(C(C)C)=NO2,Percent Effect,"30.3 µM, […]",-2.802%
Nc1cc(N2CCCC(COc3ccc(F)cc3)C2)ncn1 (stereo not given),Percent Effect,"30.3 µM, […]",1.04%
COCCCNC(=O)COc1ccccc1C(F)(F)F,Percent Effect,"30.3 µM, […]",6.767%
CCn1c(N)nc2cc(C(=O)N3Cc4ccccc4C3)cnc21,Percent Effect,"30.3 µM, […]",1.909%
Cc1noc(C)c1CNCc1nn(-c2ccccc2)c2c1CCC2,Percent Effect,"30.3 µM, […]",-2.831%
CC(C)c1noc(-c2ccc(NCC3CCCOC3)nc2)n1 (stereo not given),Percent Effect,"30.3 µM, […]",22.02%
CN(C)c1ccnc(N2CCC(NCCOc3ccccc3)CC2)n1,Percent Effect,"30.3 µM, […]",79.37%
CC(C)CN1CCC2(CCN(Cc3nccs3)CC2)C1=O.O=C(O)C(F)(F)F,Percent Effect,"30.3 µM, […]",12.73%
CN1CCCN(C(=O)c2nc3sccn3c2-c2ncc[nH]2)CC1,Percent Effect,"30.3 µM, […]",0.9103%
Cc1nc(C2CCCNC2)cc(N(C)CCc2ccccc2)n1 (stereo not given),Percent Effect,"30.3 µM, […]",66.58%
Cc1ccccc1CCC1CCCN(C(=O)Cc2cc(=O)[nH]c(N)n2)C1 (stereo not given),Percent Effect,"30.3 µM, […]",-48.51%
CCC(OC)C(=O)NCc1cc2n(n1)CCCN(C1CCCCC1)C2 (stereo not given),Percent Effect,"30.3 µM, […]",1.469%
Cc1nnc([C@@]23CCO[C@@H]2CCN(S(C)(=O)=O)C3)o1,Percent Effect,"30.3 µM, […]",-7.004%
O=C1COc2c(cccc2C(=O)N2CCCC(n3cccn3)C2)N1 (stereo not given),Percent Effect,"30.3 µM, […]",-19.69%
O=C(NC1CC1)c1ccn(COc2c(Cl)cccc2Cl)n1,Percent Effect,"30.3 µM, […]",26.41%
CC(C)C1CN(C(=O)c2ccccc2)CCS1 (stereo not given),Percent Effect,"30.3 µM, […]",-6.451%
Cc1ccc([C@]2(O)CC[C@H]3CN(Cc4cccc(Cl)c4Cl)C[C@H]32)nc1.O=C(O)CC(O)(CC(=O)O)C(=O)O,Percent Effect,"30 µM, 30.03 µM",12.17%
Cc1ccc([C@]2(O)CC[C@H]3CN(Cc4cc(C)c(O)c(C)c4)C[C@H]32)nc1.O=C(O)CC(O)(CC(=O)O)C(=O)O,Percent Effect,"30 µM, 30.03 µM",50.06%
Cc1cc(-c2cnc(N3CCSCC3)nc2C(C)C)on1,Percent Effect,"30.3 µM, […]",-38.52%
Cn1cnc2c1CCN(CC(=O)N(Cc1ccsc1)C1CC1)C2,Percent Effect,"30.3 µM, […]",1.808%
CC1(C)CC(=O)c2cnc3nc(N4CCCCC4)nc(O)c3c2C1,Percent Effect,"30.3 µM, […]",10.62%
Cc1cccc(CS(=O)(=O)Cc2ccn(C)c(=O)c2)c1,Percent Effect,"30.3 µM, […]",18.93%
O=C(c1cc2c([nH]c1=O)CCC2)N1CCCCCC1c1ccncc1 (stereo not given),Percent Effect,"30.3 µM, […]",26.35%
CCN(CC)c1nc(Nc2cccc(C(=O)O)c2)nc2ccccc12,Percent Effect,"30.3 µM, […]",3.255%
CCN(CC)c1nc(Nc2cccc(C(C)O)c2)nc2ccccc12 (stereo not given),Percent Effect,"30.3 µM, […]",66.27%
CC(O)c1cccc(Nc2nc(NCCO)c3ccccc3n2)c1 (stereo not given),Percent Effect,"30.3 µM, […]",37.25%
